Bioassay records (PubChem BioAssay)
CYP2C19 inhib: human CYP2C19 inhibition; CYP2C19 Supersomes, luciferin-H EGE luminescence, 30 min; P33261; inhibition, % at 5 µM; actives 21% (n = 96,000);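 active = CYP2C19 inhibition above a set limit at 5 µM in the primary screen, cut at about 50% in these data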
Cav32 inh: human Cav3.2 channel inhibition, primary screen; O95180; Cav3.2-expressing cells, Fluo-4 calcium fluorescence FDSS; stronger effect = lower value; B-score at 10 µM; actives 4% (n = 100,000); AID 449739;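 active = single-dose well whose peak fluorescence ratio is a statistical outlier from its plate by either plate-standardised score or position-corrected B-score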
CYP2C19 act: activators of human cytochrome P450 2C19; P33261; AID 1025; activation factor at 5 µM; recombinant CYP2C19, luciferin-H EGE luminescence; stronger effect = higher value; 0 = fully inhibited enzyme, 1 = untreated enzyme; 96,000 tested, under 10 active;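 active = activation factor of at least 2 at 5 µM in the primary screen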
CYP2C9 inhib: inhibitors of human CYP2C9; inhibition, % at 5 µM; P11712; actives 20% (n = 96,000); AID 777; CYP2C9 Supersomes, luciferin-H conversion, luminescence;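 active = blocking of liver enzyme CYP2C9 beyond about 50% at 5 µM, limit read from the data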
CYP2C9 act: increases human cytochrome P450 2C9 activity; P11712; recombinant CYP2C9, luciferin-H conversion, luminescence; stronger effect = higher value; factor 1 = untreated enzyme, 0 = blocked; activation factor at 5 µM; actives 1.4% (n = 96,000); AID 1024;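 active = activation factor of 2 or more for CYP2C9 at a 5 µM dose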
Hits are given with their value; 0 = inactive; - = no result shown. Compounds with a hit are over-represented: about 27% of the library has one in this group of screens.

SMILES	CYP2C19 inhib	Cav32 inh	CYP2C19 act	CYP2C9 inhib	CYP2C9 act
Cc1cc(C)c(C#N)c(N2CCN(Cc3ccccc3)CC2)n1	62	0	0	50	0
CCN(CC)S(=O)(=O)c1ccc(OC(C)C)nc1	79	0	0	0	0
CCOc1ccc(N(Cc2cc3ccc(C)cc3[nH]c2=O)S(C)(=O)=O)cc1	0	0	0	0	0
NC(=O)CSc1ncc(-c2ccccc2)[nH]1	0	0	0	0	0
CN1CCc2c(sc3c2C(=O)NC(c2cn(Cc4ccccc4)c4ccccc24)N3)C1 (stereo unspecified)	69	0	0	79	0
Cc1n[nH]c(C)c1S(=O)(=O)N1CCN(C(=O)c2ccco2)CC1	0	0	0	0	0
CCn1c(SCC(=O)Nc2ccc3c(c2)OCO3)nnc1-c1ccccc1O	76.2	0	0	79.3	0
O=C(O)c1ccc(COc2cccc(CO)c2)cc1	86	0	0	0	0
COc1ccc(/C=N/c2nc3ccccc3n2C)cc1OC	0	0	0	0	0
COc1ccc(OC(C)C(=O)NCc2cccnc2)cc1 (stereo unspecified)	0	0	0	0	0
COc1ccc(NCc2nnc(SCC(=O)Nc3ccccc3OC)o2)cc1	0	0	0	0	0
Cc1cc(C(=O)CSc2nncs2)c(C)n1-c1c(C)n(C)n(-c2ccccc2)c1=O	0	0	0	0	0
CCOc1cc(NC(=O)c2ccccc2[N+](=O)[O-])c(OCC)cc1NC(=O)CC(C)C	0	0	0	0	0
CC1CCOC2(O1)C(=O)N(CN1CCN(c3cccc(Cl)c3)CC1)c1ccccc12 (stereo unspecified)	0	0	0	0	0
CCOc1ccc(S(=O)(=O)N2CCN(C(=O)c3sccc3C)CC2)cc1	74	0	0	0	0
COc1ccc(NC(=O)COC(=O)c2ccc(N3CCCC3=O)cc2)cc1OC	0	-12	0	0	0
NC(=O)C1(N2CCCCC2)CCN(C2CC(=O)NC2=O)CC1 (stereo unspecified)	-	0	-	-	-
CCOC(=O)c1c(NC(=O)CSc2n[nH]c(N)n2)sc(CC)c1C	0	0	0	76	0
Cc1ccc(-n2c(C)cc(C(=O)CSc3nnnn3C)c2C)cc1	53	0	0	61	0
Cc1cc(C)c(S(=O)(=O)N2CCC(C(=O)NCc3ccc(Cl)cc3Cl)CC2)c(C)c1	0	-4.74	0	0	2.9
CC(C)CNC(=O)c1ccccc1NC(=O)Nc1ccccc1	0	0	0	52.2	0
CC1CN(CC(=O)N2CCc3[nH]c4ccccc4c3C2)CC(C)O1 (stereo unspecified)	0	0	0	0	0
COc1cc(OC)nc(NC(=O)CSc2nnc(-c3ccccc3)n2C2CCCCC2)n1	-	0	-	-	-
O=C1CC(Nc2ccccc2)C(=O)N1CCc1ccccc1 (stereo unspecified)	79	0	0	0	0
C[C@@H]1CCC[C@@]2(O[C@@H](CCO)C[C@H](O)[C@H]2O)O1	-	0	-	-	-
SMILES	CYP2C19 inhib	Cav32 inh	CYP2C19 act	CYP2C9 inhib	CYP2C9 act
COc1ccc(OC)c(NC(=O)CSc2nnc(C3CCCCC3)n2-c2ccccc2)c1	-	-7.4	-	-	-
CCOc1ccccc1N1CCN(S(=O)(=O)c2ccc(F)c(F)c2)CC1	0	0	0	0	0
Cc1cccc(S(=O)(=O)Nc2ccc(C)c3c2OC(C)(C)C3)c1	97	0	0	0	2.1
O=C(CN1CCN(C(c2ccccc2)c2ccccc2)CC1)NC(=O)NCc1ccco1	0	-5.1	0	0	2
COc1ccc2cnn(CCOc3ccccc3)c(=O)c2c1OC	0	-	0	0	0
CCOc1ccc(CCNC(=O)C2CCCN(C(=O)N(C)C)C2)cc1OCC (stereo unspecified)	-	0	-	-	-
Cc1nc(N2CCN(C(=O)c3ccco3)CC2)c2oc3ccccc3c2n1	70	0	0	53	0
NC(=O)c1ccccc1O	-	0	-	-	-
CCC(C)(C)NC(=O)CN(C(=O)CCC(=O)Nc1cc(C)ccn1)c1ccc2c(c1)OCO2	58	0	0	50	0
Cc1nc(N2CCN(C(=O)c3ccc(Cl)cc3)CC2)c(C#N)c2c1COC(C)(C)C2	83	0	0	50	0
COc1ccc(N(CC(=O)NCc2ccco2)S(=O)(=O)c2c(C)nn(C)c2C)cc1	75	0	0	0	0
COc1cccc(CNCCNC(=O)c2nonc2N)c1	0	0	0	0	0
CC(C)(C)OC(=O)N1CCC(c2cc(=O)n3[nH]c(-c4ccc(Cl)cc4)cc3n2)CC1	0	0	0	0	0
O=C(Oc1ccc(-c2nnco2)cc1)N1CCCCC1	77.4	0	0	0	0
COc1ccc(C(C)=O)cc1CSc1nnc(-c2ccc(Cl)cc2)n1-c1ccccc1	50.3	0	0	0	0
Cc1noc(C)c1C(=O)OCC(=O)NCCc1ccc(Cl)cc1	0	0	0	0	0
CCOC(=O)CC(=O)CSCC(=O)Nc1ccc(C)cc1	53.7	0	0	0	0
CS(=O)(=O)N(CCC(=O)O)Cc1ccccc1	0	0	0	0	0
CC1CCN(C(=O)c2ccc(NC(=O)C3CCCO3)cc2)CC1 (stereo unspecified)	0	0	0	0	0
C[C@@H]1CC=C[C@H]2[C@H]1C(=O)N(Cc1ccccc1)[C@H]2c1ccc2ccccc2c1Br	-	0	-	-	-
COc1ccc(OC)c(C2CC(=O)c3c([nH]c(C(=O)OCC4CCCO4)c3C)C2)c1 (stereo unspecified)	0	0	0	66	0
CCOC(=O)C1=C(C)N(CCCC(=O)O)C(=O)NC1C(CC)CC (stereo unspecified)	-	0	-	-	-
O=C1CC(=C2c3ccccc3-c3ccccc32)C(=O)N1CCN1CCN(c2cccc(Cl)c2)CC1	-	0	-	-	-
COc1ccccc1NC(=O)CSc1nc2n[nH]c(C)c2c(=N)n1-c1ccccc1Cl	-	0	-	-	-
O=C(CCn1[nH]c(=O)c2ccccc2c1=O)OC1CCCCC1	81	0	0	0	0
SMILES	CYP2C19 inhib	Cav32 inh	CYP2C19 act	CYP2C9 inhib	CYP2C9 act
Cc1cc(C)c2nc(SC(C)C#N)cc(C)c2c1 (stereo unspecified)	0	0	0	0	0
Cc1ccc(C(c2nnnn2C(C)(C)C)N2CCC(C)CC2)cc1 (stereo unspecified)	-	0	-	-	-
COc1cccc2[nH]c3c(N4CCN(Cc5ccc6c(c5)OCO6)CC4)ncnc3c12	94	-	0	85	0
C=CCn1c(COc2ccccc2)nnc1SCC(=O)Nc1ccc2c(c1)OCCO2	0	0	0	0	0
Cc1ccc(Nc2nc(-c3c(C)nc4ncccn34)cs2)cc1	0	0	0	0	2
Cc1cc(O)cc(O)c1-c1onc(C(F)(F)F)c1-c1cscn1	80	-5.2	0	0	0
Cc1ccccc1NC(=O)CN1C(=O)COc2ccc(Cl)cc21	97	0	0	55	0
